Records with an inconclusive call do not appear. The source made the active and inactive calls. Unless noted, calls follow the shape of the full dose curve.
How the values were obtained:
[1] = Cell Viability - BJ (AID 421); details: BJ fibroblast viability, qHTS;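 also: potency is read from the fitted curve at half-maximal effect; cells exposed to compound for 40 hours at 37 °C before readout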
Summary of the method: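 Quantitative HTS: ATP depletion in BJ cells after 40 hr compound exposure in complete culture medium, detected with CellTiter-Glo; AC50 from standard Hill fits.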

[2] = Cell Viability - Jurkat (AID 426;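 active = dose-dependent loss of cell ATP signal giving a full or clear fitted curve, ranked by lower potency value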; also: potency is read from the fitted curve at half-maximal effect); details: qHTS
Summary of the method: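 Jurkat (clone E6-1, human T-cell leukemia) cells, 5000/well in complete medium, were exposed to compound for 40 hr at 37 °C. Viability was read as intracellular ATP by CellTiter-Glo luminescence; AC50 came from Hill fits of concentration-response data.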

[3] = Cell Viability - Hek293 (AID 427;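 active = compounds whose dose-response curve shows a full or clear partial loss of cell viability, called from curve shape rather than a numeric limit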;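 also: potency is read from the fitted curve at half-maximal effect; cells exposed to compound for 40 hours at 37 °C before reading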); details: qHTS
Summary of the method: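 AC50 values derive from Hill-modelled concentration-response of ATP-based luminescence, normalized between DMSO-only and 100 uM tamoxifen controls. Cells were exposed in complete culture medium for 40 hr at 37 °C before detection.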

[4] = Cell Viability - MRC5 (AID 434); details: MRC5 lung fibroblast viability, qHTS;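 also: potency is read from the fitted curve at half-maximal effect; potency reflects cytotoxicity seen as loss of intracellular ATP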
Summary of the method: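 MRC5 normal human lung fibroblasts, 1500 cells/well, exposed to compound for 40 hr at 37 C. Cellular ATP was read by CellTiter-Glo luminescence; data normalized to DMSO and 100 uM tamoxifen, with AC50 from Hill fits.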

[5] = Cell Viability - SK-N-SH (AID 435); details: SK-N-SH neuroblastoma cell viability qHTS;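 also: potency is read from the fitted curve at half-maximal effect; compound exposure lasted 40 h at 37 °C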
Summary of the method: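 SK-N-SH human neuroblastoma cells (1500/well) were exposed to compounds in complete medium for 40 h at 37 °C, and intracellular ATP was then measured by CellTiter-Glo luminescence. AC50 was taken from Hill fits, normalized to DMSO and 100 uM tamoxifen.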

[6] = molecular target: Mitogen-activated protein kinase 10 (Mus musculus) (UniProt Q61831); experiment: JNK3 AlphaScreen Assay (AID 530; active = well fitted curve in either direction with a large enough effect, not every such curve was filed as active;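 also: kinase came from lysate of stimulated human HepG2 cells; signal reports phosphorylation of biotinylated GST-cJun 1-79 at Ser73 with 10 µM ATP; % is scaled to controls: 0 for no effect and ±100 for the full control effect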); details: JNK3 lysate, c-Jun phosphorylation; series mostly up to 57.1 µM
Summary of the method: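 qHTS format: compounds tested as titrations against IL-1beta/TNF-alpha-activated HepG2 lysate JNK3 with biotin-GST-cJun substrate and 10 uM ATP at room temperature. Loss of anti-phospho-cJun AlphaScreen signal indicates inhibition.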

[7] = Cell Viability - N2a (AID 540; active = well fitted curve in the direction sought with a large enough effect; an effect the other way counts as inactive or inconclusive;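 also: plate controls were DMSO alone for no effect and tamoxifen control for full effect; nearly all actives have a fitted effect of over 45% in size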); details: N2a mouse neuroblastoma cell viability; activity change, negative = cytotoxicity: at 92.2 µM (top of the series)
Summary of the method: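 Mouse neuroblastoma N2a cells (1500/well) were preincubated 5 hr at 37 °C, then exposed to compounds for 40 hr at 37 °C in complete medium. Viability was read as intracellular ATP by CellTiter-Glo luminescence; AC50 from Hill fits.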

[8] = Cell Viability - NIH 3T3 (AID 541; active = well fitted curve in the direction sought with a large enough effect; an effect the other way counts as inactive or inconclusive;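 also: plate controls were DMSO alone for no effect and tamoxifen positive control for full effect; nearly all actives have a fitted effect of over 25% in size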); details: NIH 3T3 cell viability, qHTS; activity change, negative = cytotoxicity: at 92.2 µM (top of the series)
Summary of the method: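 NIH 3T3 mouse embryo fibroblasts (1000 cells/well) were plated in complete medium and treated with compound for 40 hr at 37 °C. Viability was read as intracellular ATP by CellTiter-Glo luminescence; AC50 values came from Hill-equation fits of concentration-response data.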

[9] = Cell Viability - HUV-EC-C (AID 542; active = well fitted curve in the direction sought with a large enough effect; an effect the other way counts as inactive or inconclusive; also: % is scaled to controls: 0 for no effect and ±100 for the full control effect; nearly all actives have a fitted effect of over 35% in size); details: HUV-EC-C endothelial cell viability, qHTS; series mostly up to 92.2 µM
Summary of the method: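 HUV-EC-C normal human vascular endothelial cells, 1000 cells/well, pre-incubated 5 hr at 37 °C, then exposed to compounds for 40 hr at 37 °C in complete medium. Viability measured as intracellular ATP by CellTiter-Glo luminescence; AC50 from Hill fits.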

[10] = Cell Viability - HepG2 (AID 433); details: qHTS;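 also: potency is read from the fitted curve at half-maximal effect; potency for ATP loss meaning cytotoxicity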
Summary of the method: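 HepG2 hepatocellular carcinoma cells (1500/well) were treated with compounds for 40 h at 37 °C in complete medium; intracellular ATP was read by CellTiter-Glo luminescence. Data were normalized to DMSO and 100 uM tamoxifen, and AC50 came from Hill fits.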

CCC1CO1 (stereo not given)
inactive: Potency [1] > 92 µM | Potency [2] > 92 µM | Potency [3] > 92 µM | Potency [4] > 92 µM | Potency [5] > 92 µM | outcome [6] | activity change, negative = cytotoxicity [7] -4.66% | Potency [8] | Potency [9]

Nc1nc(CC(=O)O)cs1
inactive: Potency [1] > 92 µM | Potency [2] > 92 µM | Potency [3] > 92 µM | Potency [4] > 92 µM | Potency [5] > 92 µM | outcome [6] | activity change, negative = cytotoxicity [7] 6.3% | Potency [8] | Potency [9]

CC(C)N=C=NC(C)C
inactive: Potency [1] > 92 µM | Potency [2] > 92 µM | Potency [3] > 92 µM | Potency [4] > 92 µM | Potency [5] > 92 µM | outcome [6] | activity change, negative = cytotoxicity [7] -6.55% | Potency [8]

CC(=O)c1cccc([N+](=O)[O-])c1
inactive: Potency [1] > 92 µM | Potency [2] > 92 µM | Potency [3] > 92 µM | Potency [4] > 92 µM | Potency [5] > 92 µM | outcome [6] | Potency [9]

CC=C(Cl)Cl
inactive: Potency [1] > 92 µM | Potency [2] > 92 µM | Potency [3] > 92 µM | Potency [4] > 92 µM | Potency [5] > 92 µM | outcome [6] | activity change, negative = cytotoxicity [7] -2.96% | Potency [8] | Potency [9]

c1ccc(Oc2ccccc2)cc1
inactive: Potency [1] > 92 µM | Potency [2] > 92 µM | Potency [3] > 92 µM | Potency [4] > 92 µM | Potency [5] > 92 µM | outcome [6] | activity change, negative = cytotoxicity [7] -0.0485% | Potency [8] | Potency [9]

Nc1cccc(C(F)(F)F)c1
inactive: Potency [1] > 92 µM | Potency [2] > 92 µM | Potency [3] > 92 µM | Potency [5] > 92 µM | outcome [6] | activity change, negative = cytotoxicity [7] 0.982% | Potency [9]

BrC(Br)C(Br)Br
inactive: Potency [1] > 92 µM | Potency [2] > 92 µM | Potency [3] > 92 µM | outcome [6] | activity change, negative = cytotoxicity [7] 7.56% | Potency [9]

CC(C)(C)OC=O
inactive: Potency [1] > 92 µM | Potency [2] > 92 µM | Potency [3] > 92 µM | Potency [4] > 92 µM | outcome [6] | activity change, negative = cytotoxicity [7] -8.52% | Potency [8] | Potency [9]

Cc1ccc(C(C)(C)C)cc1
inactive: Potency [1] > 92 µM | Potency [2] > 92 µM | Potency [3] > 92 µM | Potency [5] > 92 µM | outcome [6] | activity change, negative = cytotoxicity [7] -7.24% | Potency [8] | Potency [9]

COc1ccc(N=[N+]([O-])c2ccc(OC)cc2)cc1
inactive: Potency [1] > 92 µM | Potency [2] > 92 µM | Potency [3] > 92 µM | Potency [4] > 92 µM | Potency [5] > 92 µM | outcome [6] | activity change, negative = cytotoxicity [7] -19% | Potency [8] | Potency [9]

Nc1cccc(S(=O)(=O)O)c1
inactive: Potency [1] > 92 µM | Potency [2] > 92 µM | Potency [3] > 92 µM | Potency [4] > 92 µM | Potency [5] > 92 µM | outcome [6]

BrC/C=C/CBr
inactive: Potency [1] > 92 µM | Potency [2] > 92 µM | Potency [3] > 92 µM | Potency [4] > 92 µM | outcome [6] | activity change, negative = cytotoxicity [7] 6.2% | Potency [8] | Potency [9]

CC(C)Nc1ccccc1
inactive: Potency [1] > 92 µM | Potency [2] > 92 µM | Potency [3] > 92 µM | Potency [4] > 92 µM | Potency [5] > 92 µM | outcome [6] | activity change, negative = cytotoxicity [7] -9.13% | Potency [8] | Potency [9]

CC(C)C=O
inactive: Potency [1] > 92 µM | Potency [2] > 92 µM | Potency [3] > 92 µM | Potency [10] > 92 µM | outcome [6] | activity change, negative = cytotoxicity [7] -13.8% | Potency [8] | Potency [9]

CCCCC(CC)COCC1CO1 (stereo not given)
inactive: Potency [1] > 92 µM | Potency [2] > 92 µM | Potency [3] > 92 µM | Potency [4] > 92 µM | Potency [5] > 92 µM | outcome [6] | activity change, negative = cytotoxicity [7] -13.9% | Potency [8] | Potency [9]

CCCCC(CC)C(=O)O (stereo not given)
inactive: Potency [1] > 92 µM | Potency [2] > 92 µM | Potency [3] > 92 µM | Potency [4] > 92 µM | Potency [5] > 92 µM | outcome [6] | activity change, negative = cytotoxicity [7] 4.15% | Potency [8] | Potency [9]

CCOCCOCC
inactive: Potency [1] > 92 µM | Potency [2] > 92 µM | Potency [3] > 92 µM | Potency [4] > 92 µM | Potency [5] > 92 µM | outcome [6] | Potency [8] | Potency [9]

COC(=O)CCCC(=O)OC
inactive: Potency [1] > 92 µM | Potency [2] > 92 µM | Potency [3] > 92 µM | Potency [4] > 92 µM | Potency [5] > 92 µM | outcome [6] | activity change, negative = cytotoxicity [7] 3.33% | Potency [8] | Potency [9]
